AMA1 RON2 block – inhibitors of Plasmodium falciparum AMA1-RON2 interaction; Potency, µM (series often up to 58.2 µM), for the others: at the top dose activity change, negative = inhibition, most hits filed as inhibitors; AID 720542; 360,000 compounds, 0.2% hits; AlphaScreen AMA1-biotinylated RON2 peptide binding;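 note: 0% = vehicle wells and -100% = peptide control; nearly all actives have a fitted effect of over 45% in size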
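AMA1 (3D7) with his tag at 25 nM final met compounds first, then biotinylated RON2 peptide at 25 nM; detection used donor plus acceptor beads, 10 µg/mL apiece, read by AlphaScreen after 30 min at room temperature.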
Pf growth 96h – P. falciparum growth inhibition at 96 hours; 320,000 compounds, 6.9% hits; Potency, µM (doses to about 28.7 µM), for the others: at the top dose activity change, negative = inhibition, hits mostly inhibitors; AID 504834; P. falciparum luciferase reporter growth, 96 h; note: % is set by controls: 0 for no effect and ±100 for the full control effect
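P. falciparum expressing integrated firefly luciferase grown in erythrocytes (2% hematocrit, 0.05% parasitemia final) with compounds for 96 hours at 37 C, 5% CO2. Growth inhibition read as loss of luminescence after adding luciferase detection reagent.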
NS1 inh – influenza NS1 inhibition. Potency, µM (highest dose often 46.1 µM), for the others: at the highest dose activity, positive = more growth. 270,000 compounds, 0.4% hits; calls by dose curve; note: actives are rising curves; nearly all actives have a fitted effect of over 50% in size
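Read-out: OD600 growth recovery of NS1-expressing budding yeast. Cells grown overnight at 30C in -URA glucose medium, washed, resuspended and diluted 1:100 in 2% galactose assay medium, pH 6.0. Same strain lacking NS1 served as positive control.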
HCV inhibitor – blocks hepatitis C virus. Huh7.5.1 HCVcc-Cre infection, luciferase reporter, 44 h. Potency, µM (series often up to 41.8 µM), without a hit: at the highest dose activity change, negative = inhibition, actives largely listed as inhibitors. 340,000 compounds, 3.4% hits; note: % is set by controls: 0 for no effect and ±100 for the full control effect
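Antiviral activity was scored by luciferase reporter output from cells infected with HCVcc-Cre (~0.5 moi) in presence of compound, 44 h infection period, cells seeded 1,000/well 4 h prior.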
SARS PLP yeast – SARS-CoV PLP inhibition in yeast. S. cerevisiae expressing SARS-CoV PLpro, growth rescue. Potency, µM (titrated, usually from 32.9 µM), for the others: at the top dose activity, positive = growth rescue, actives largely listed as activators. 330,000 compounds, 0.19% hits; calls by dose curve; note: 0% is about no effect; nearly all actives have a fitted effect of over 55% in size
Pf growth 48h – P. falciparum growth inhibition at 48 hours (one generation). 310,000 compounds, 5.9% hits. Potency, µM (doses to about 28.7 µM), for inactives: at the highest dose activity change, negative = inhibition, most hits filed as inhibitors. AID 504832. P. falciparum luciferase growth in erythrocytes, 48 h; note: % is set by controls: 0 for no effect and ±100 for the full control effect
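Cell-based growth assay: transgenic P. falciparum expressing firefly luciferase, cultured in red cells within RPMI 1640 containing 0.5% w/v Albumax, 24 mM bicarbonate and gentamycin. A drop in luciferase activity indicates inhibition.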
Numbers without * were called inactive; ? = inconclusive; . = no result given; [ ] = remark or other dose. Sampled rows, rich in hits. Any-hit rate of the full collection: about 12%. Unless noted, calls come from the whole dose curve; as a rule, active = well fitted curve in the direction sought with a large enough effect; inconclusive = small, poorly fitted or top-dose-only effect, or another doubt; inactive = no such curve, though single readings can be large; an effect the other way counts as inactive or inconclusive. Potency is the fitted concentration of half-maximal effect.

SMILES | AMA1 RON2 block | Pf growth 96h | NS1 inh | HCV inhibitor | SARS PLP yeast | Pf growth 48h
CCC1=C(OC(=O)N(CC)CC)N2C(=O)OC(=NCC3CC3)[C@]2(C)[C@H]2C1=CC[C@H]1C(=O)N(CC)C(=O)[C@H]12 | 2% | ? | 6% | 16%[8.37 µM] | -2% | 10µM*
CCOC(=O)c1ccc2c(c1)nc(COc1ccc(OC)cc1)n2CC | 5% | 9.3µM* | -79% | ? | 0% | .
COc1ccc(CCN(C)c2ncnc3sccc23)cc1OC | 0% | 4% | . | 10µM* | -9% | -5%
CCOC(=O)CCCc1c[nH]c2ccccc12 | 0% | ? | -28% | ? | -12% | -10%
C/C(=N\Nc1nc(-c2ccccc2O)nc2ccccc12)c1ccccc1 | 19% | ? | 2% | -4% | -1% | 0.52µM*
O=C(c1ccccc1)C(CN1CCCC1)c1ccccc1 (centres undefined) | 6% | 12µM* | -28% | ? | -46% | ?
Cc1ccccc1CSc1nnnn1-c1ccc(C(N)=O)cc1 | 11% | 29% | 4% | 1% | 3% | .
CC(C)C1Cc2c(sc3c2c(=O)n(-c2ccccc2)c2n[nH]c(=S)n32)CO1 (centres undefined) | 18% | -9% | 3% | 14% | -3% | -12%
CCOc1nc(Nc2ccc(OC)cc2OC)nc(OCC)n1 | -4% | 4% | -11% | -20% | 5% | 7%
CCOC(=O)[C@]12CCC=C1N(CCC1=CCCCC1)C(=O)[C@H](CC(=O)NCc1cccs1)C2 | -9% | . | . | . | . | .
Nc1ccc(S(=O)(=O)c2ccc(NCN3C(=O)NC(=O)C(=O)C3=O)cc2)cc1 | . | . | 8% | . | . | .
CC(CC(=O)Nc1ccc(Cl)c(S(=O)(=O)N2CCOCC2)c1)c1ccccc1 (centres undefined) | 0% | ? | . | 2.5µM* | -3% | 12µM*
COC(=O)CNC(=O)Cn1nc(C)c([N+](=O)[O-])c1C | 10% | 7% | . | 7% | 5% | 11%
CCC(CO)Oc1cc(NCc2ccc(C)cc2)c2ncn(C(C)C)c2c1 (centres undefined) | -2% | . | . | ? | -4% | .
OCCNc1nc(Nc2ccc(O)cc2)nc2ccccc12 | -11% | 5.2µM* | 4% | -19% | 1% | 1.7µM*
COc1c(F)c(F)c(C(=O)Nc2c(C)cc(Br)cc2C)c(F)c1F | 9% | -19% | 3% | 10% | 2% | ?
COC(=O)c1sccc1S(=O)(=O)Nc1ccc(N2CCCCC2)cc1 | 14µM* | ? | -1% | -24% | 0% | ?
CCN1CCCC1CNCc1cccc(OC)c1OCc1ccccc1 (centres undefined) | -4% | 12µM* | 15% | 13% | 18% | -26%
COc1ccc(-c2noc(COC(=O)c3ccco3)n2)cc1OC | -1% | 6% | . | 0% | 2% | 20%
Cn1ncc2c(Nc3ccc(Br)cc3)nc(Nc3ccc(Br)cc3)nc21 | 7% | 9.3µM* | -3% | ? | -10% | 2.1µM*
CC1=C(C(=O)Nc2cccnc2)C(c2cccnc2)n2nc(-c3cccs3)nc2N1 (centres undefined) | -3% | 9.3µM* | -3% | -7% | 1% | 0%
COC(=O)C1=CN(Cc2ccc(OC)cc2)C=C(C(=O)OC)C1c1ccsc1 | 35% | 38% | -1% | -19% | 1% | 7.4µM*
Cc1cc2nc(-c3ccc(SCC(=O)N4CCc5ccccc54)nc3)[nH]c2cc1C | ? | ? | 23% | 5µM* | -9% | ?
O=C(CNS(=O)(=O)c1cccc(C(F)(F)F)c1)NC1CCCCCC1 | 5% | . | . | -3% | 1% | .
CC1CN(C(=O)CCNC(=O)c2ccccc2Cl)CC(C)O1 (centres undefined) | 13% | 34% | 12% | 8% | 1% | -11%
SMILES | AMA1 RON2 block | Pf growth 96h | NS1 inh | HCV inhibitor | SARS PLP yeast | Pf growth 48h
CCOc1ccc(N(CC(=O)NC2CC3CCC2C3)S(=O)(=O)c2ccc(C)cc2)cc1 (centres undefined) | 1% | ? | 11% | 6.3µM* | -8% | ?
CCOc1ccc(CCNS(=O)(=O)c2ccc3c(c2)N(C(C)=O)CCO3)cc1OCC | 0% | 20% | -5% | -5% | 9% | -8%
CCN(CC)CCNC(=O)CNC(=O)c1nn(-c2ccc(OC)cc2OC)c(=O)c2ccccc12 | 9% | ? | 2% | 0% | 6% | .
Nc1c(C(=O)NCCN2CCOCC2)c2nc3ccccc3nc2n1CCc1ccccc1 | 28% | -19% | -11% | ? | -3% | 9.3µM*
C=CCOc1c(Br)cc(CNc2nccs2)cc1OC | -16% | 0.37µM* | -10% | ? | 12% | ?
COc1ccc(N(C(=O)CNC(=O)c2ccco2)C(C(=O)NCC2CCCO2)c2ccccc2)cc1 (centres undefined) | 3% | ? | -20% | 21% | -2% | 0%
COc1ccc(C2/C=C\CN(C(=O)CC(C)C)CC(=O)N2Cc2ccc(F)cc2)cc1 (centres undefined) | -2% | ? | 1% | 16% | 0% | ?
O=C(N/N=C/C(Cl)=C/c1ccccc1)c1ccco1 | 8% | ? | -46% | -15% | -3% | 5.2µM*
Cc1oc2ncnc(N)c2c1C | -1% | 139% | -11% | 2% | -1% | 14%
CN(C(=O)COC(=O)c1ccc(S(=O)(=O)N2CCOCC2)cc1)c1ccccc1 | 17% | . | . | 21% | 1% | .
Oc1ccc(Br)cc1/C=N/n1cnc2ccccc21 | 7% | 2.3µM* | -61% | -29% | -12% | 3.3µM*
S=C(Nc1ccc(Oc2ccccc2)cc1)N1CCN(c2ccccn2)CC1 | 15% | 23% | 3% | -17% | -1% | 9%
COc1ccc(-c2noc(-c3ccccc3C(=O)NCc3ccco3)n2)cc1 | -9% | 1%[5.75 µM] | -4% | -19% | -2% | 50%
Cc1ccc(C)c(OCC(=O)Nc2cc(NC(=O)COc3cc(C)ccc3C)cc(C(=O)O)c2)c1 | -16% | 8.3µM* | 28% | 14% | 1% | 15%
COc1ccc(S(=O)(=O)N2CCc3ccccc32)cc1C(=O)NCCc1ccccn1 | -4% | ? | 12% | 21% | -4% | 10µM*
CCOc1ccc(C(=O)N2CCC3(CC2)NCCc2[nH]cnc23)cc1OCC | 12% | 31% | 5% | 21% | 1% | 32%
Cc1ccc(NS(=O)(=O)c2cccc(C(=O)NCC(c3ccco3)N3CCCC3)c2)cc1 (centres undefined) | 20% | ? | . | ? | 2% | 13µM*
Cc1ccc(NC(=O)Cn2cc(C(=O)C3CC3)c3ccccc32)c(C)c1 | -14% | 2% | -2% | 15% | 2% | 33%
O=C(NC1C2CC3CC(C2)CC1C3)c1ccc(Br)o1 (centres undefined) | -8% | 51% | -32% | -2% | 14% | ?
CC(C)[C@H](Nc1nc(-c2ccccc2)nc2c1oc1ccccc12)C(=O)O | -1% | -31% | -37% | -2% | 6% | ?
